Screening results from PubChem BioAssay.
A selection: hits, their analogues and other compounds. The true share with any hit is near 19%.
Marburg entry inh: Marburg virus entry inhibition. AID 540276. 300,000 tested, 1.8% active. Potency, µM (titrated, usually from 37.8 µM), inactives show at the top dose activity change, negative = inhibition, actives largely listed as inhibitors. Marburg virus pseudotyped entry inhibition, cell reporter; calls by dose curve; tested in HEK293 cells; note: potency is the fitted concentration of half-maximal effect; % is set by controls: 0 for no effect and ±100 for the full control effect
Shiga toxin inh: blocks Shiga toxin action in Vero cells. Vero cells, Shiga toxin protein synthesis inhibition reporter. inhibition, % at 38.7 µM. 290,000 tested, 9.2% active. AID 2315; in the data active = inhibition mostly above about 28%, no sharp cut-off; inactive = mostly below about 43%; note: 0% is about no effect
Lassa entry inh: inhibitors of Lassa virus binding or cell entry. Lassa virus pseudotype entry inhibition, cell reporter. Potency, µM (top dose mostly 37.9 µM), for the others: top-dose activity change, negative = inhibition, most hits filed as inhibitors. 300,000 tested, 1.2% active. AID 540256; calls by dose curve; tested in HEK293 cells; note: potency is the fitted concentration of half-maximal effect; % is set by controls: 0 for no effect and ±100 for the full control effect; nearly all actives have a fitted effect of over 50% in size
Pf growth 96h: inhibits malaria parasite growth, 96 h; P. falciparum luciferase reporter growth, 96 h; Potency, µM (series often up to 28.7 µM), without a hit: top-dose activity change, negative = inhibition, usual class: inhibitors; 320,000 tested, 6.9% active; AID 504834; note: potency is the fitted concentration of half-maximal effect; % is set by controls: 0 for no effect and ±100 for the full control effect
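Erythrocytes infected with luciferase-expressing P. falciparum were dispensed at 2% hematocrit and 0.05% parasitemia (final), then incubated with compounds 96 hours at 37 C in 5% CO2. Luminescence after detection reagent addition reported growth.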
CHX counter: counter-screen for Shiga toxin inhibitors: cycloheximide protein synthesis inhibition; cell reporter, cycloheximide protein synthesis inhibition counterscreen; max response, %; 300,000 tested, 12% active; AID 2314; in the data active = max response mostly above about 13%, no sharp cut-off; inactive = mostly below about 14%; note: read at 38.3 µM for the half of the compounds with a filed dose; 0% is about no effect
Pf growth 48h: P. falciparum growth inhibition at 48 hours (one generation); P. falciparum luciferase growth in erythrocytes, 48 h; Potency, µM (titrated, usually from 28.7 µM), without a hit: at the top dose activity change, negative = inhibition, actives largely listed as inhibitors; 310,000 tested, 5.9% active; AID 504832; note: potency is the fitted concentration of half-maximal effect; % is set by controls: 0 for no effect and ±100 for the full control effect
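Parasite viability was followed by luminescence of a genomically integrated firefly luciferase. Cultures held 0.1% parasitemia at 2% hematocrit (final), incubated under 5% CO2 at 37 C.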
* marks the source's active call; other numbers are inactive results; [ ] = remark or other dose. Unless noted, calls come from the whole dose curve; as a rule, active = well fitted inhibition curve with a large enough effect; inconclusive = small, poorly fitted or top-dose-only effect, or another doubt; inactive = no such curve, though single readings can be large or run the other way.

O=C(CCl)N(c1ccccc1)c1c[nH]c2ccccc12 was read as Marburg entry inh inconclusive, Shiga toxin inh 15.5, Lassa entry inh inconclusive, Pf growth 96h 1.17µM*, CHX counter 3.5 and Pf growth 48h 1.65µM*.
CSc1ccccc1C(=O)N(C)C(c1ccccc1)c1ccccc1 was read as Marburg entry inh inconclusive, Shiga toxin inh 4.4, Lassa entry inh 13.2%[46.1 µM], Pf growth 96h 10.4µM*, CHX counter -1.4 and Pf growth 48h inconclusive.
For COc1ccc(N=N/C(=C\O)C(=O)c2cccs2)cc1 the results were Marburg entry inh -28.7%[46.1 µM], Shiga toxin inh 58.0*, Lassa entry inh inconclusive, Pf growth 96h 76.8%, CHX counter 39.1* and Pf growth 48h 193.2%.
Screening CCc1cc2c(=O)[nH]c(-c3ccncc3)nc2s1 returned Marburg entry inh 30.3%, Shiga toxin inh -8.7, Lassa entry inh 4.4%, Pf growth 96h inconclusive, CHX counter 3.3 and Pf growth 48h 25.7%.
COC(=O)c1cc2sc(Cl)cc2n1CC(=O)Nc1cccc(SC)c1 was read as Marburg entry inh -24.6%, Shiga toxin inh 46.7, Lassa entry inh -16.0%, Pf growth 96h 0.4%, CHX counter 4.5 and Pf growth 48h 6.4%.
Screening COc1ccc(NC(=O)/C(Cl)=C(/Cl)S(=O)(=O)Cc2ccc(C)cc2)cn1 returned Marburg entry inh 4.47µM*, Shiga toxin inh 17.3, Lassa entry inh 14.1µM*, Pf growth 96h inconclusive and CHX counter 12.8.
For Cc1nc(NC2CCCCC2)c2nnn(Cc3ccccc3Cl)c2n1 the results were Shiga toxin inh 8.6, Pf growth 96h 55.9%, CHX counter -2.2 and Pf growth 48h -25.5%.
For Cc1nnc2ccc(-c3ccc(NC(=O)c4ccco4)cc3)nn12 the results were Shiga toxin inh 70.8, Pf growth 96h inconclusive, CHX counter 14.2* and Pf growth 48h -12.3%.
Screening Cc1cc(C)n(-c2nc(Nc3ccccc3)nc(-n3nc(C)cc3C)n2)n1 returned Marburg entry inh 0.3%, Shiga toxin inh -21.6, Lassa entry inh -7.8%, Pf growth 96h -0.3%, CHX counter 8.5 and Pf growth 48h inconclusive.
Screening CN1CCN(Cc2cn[nH]c2-c2ccc(F)cc2F)[C@@H](c2ccccc2)C1 returned Marburg entry inh inconclusive, Shiga toxin inh -11.5, Lassa entry inh inconclusive, Pf growth 96h 2.62µM*, CHX counter 3.0 and Pf growth 48h 37.6%.
`CC[N+](C)(CC)CCCOC(=O)C(O)(c1ccccc1)C1CCCCC1` (configuration not stated) gave Marburg entry inh 4.2%[46.1 µM], Shiga toxin inh -2.3, Lassa entry inh 4.1%, Pf growth 96h -10.3%, CHX counter -2.8 and Pf growth 48h 4.15µM*.
`Cc1ccc(OCCCN2CCCC2)c(C)c1` gave Marburg entry inh -11.2%, Shiga toxin inh -2.4, Lassa entry inh 7.8%, Pf growth 96h inconclusive and CHX counter 0.6.
CN(C)C1=NP(N(C)C)(N(C)C)=NC(c2ccccc2)=N1 was read as Marburg entry inh inconclusive, Shiga toxin inh -11.9, Lassa entry inh 11.8%, Pf growth 96h 1.65µM*, CHX counter -1.2 and Pf growth 48h 0.0%.
For Cc1cccc(NC(=O)/C(C#N)=C/c2ccccc2O)n1 the results were Shiga toxin inh 77.8*, Pf growth 96h 8.1%, CHX counter 39.6* and Pf growth 48h 2.2%.
For CN1CCN(C(=O)c2ccccc2NC(=O)c2cccc(Cl)c2)CC1 the results were Marburg entry inh -3.6%, Shiga toxin inh -14.4, Lassa entry inh 1.5%, Pf growth 96h 1.6%, CHX counter -4.6 and Pf growth 48h 6.9%.
For CNc1ncnc2c1cnn2-c1ccc(C)c(C)c1 the results were Lassa entry inh 10.6%[46.1 µM].
`Cc1cc(C(=O)CSc2nnc(-c3ccco3)o2)c(C)n1CC1COc2ccccc2O1` (configuration not stated) gave Marburg entry inh inconclusive, Shiga toxin inh 22.6, Lassa entry inh 0.8%, Pf growth 96h 4.65µM*, CHX counter 2.4 and Pf growth 48h 10.4µM*.
`N#C/C(=C/c1cc(Br)cs1)C(=O)NCC1CCCO1` (configuration not stated) gave Marburg entry inh -1.6%[46.1 µM], Shiga toxin inh -10.3, Lassa entry inh 0.4%, Pf growth 96h 49.4%, CHX counter 5.0 and Pf growth 48h 18.9%.
Screening CC1(C)Cc2nc3sc4c(N5CCCC5)nnnc4c3cc2CO1 returned Shiga toxin inh 20.6, Pf growth 96h 41.1%, CHX counter 3.6 and Pf growth 48h inconclusive.
`CC(=O)Nc1ccc(NC(=O)C(C)OC(=O)CCC2CCCCC2)cc1` (configuration not stated) gave Marburg entry inh -8.8%, Shiga toxin inh -14.1, Lassa entry inh 23.3%, Pf growth 96h 27.8%, CHX counter 0.7 and Pf growth 48h 2.7%.
`O=C(O)C(=O)/C(=C\c1cccc2ccccc12)c1ccc2ccccc2n1` gave Marburg entry inh -22.6%, Shiga toxin inh -11.3, Lassa entry inh inconclusive, Pf growth 96h 20.4% and CHX counter 1.0.
Cc1ccc2nc(NC(=O)CNS(=O)(=O)c3ccc(Br)s3)sc2c1 was read as Marburg entry inh -5.3%, Shiga toxin inh 15.3, Lassa entry inh 4.6%, Pf growth 96h 30.0%, CHX counter 22.4* and Pf growth 48h 67.3%.
`CCN1CCN(CCCNC(=O)c2cc3c(s2)-c2c(C)cccc2OC3)CC1` gave Marburg entry inh 10µM*.
Screening COc1ccc(N2CCN(C(=O)c3cc4cc(Cl)ccc4[nH]3)CC2)cc1 returned Marburg entry inh 20.9%[46.1 µM], Shiga toxin inh 12.9, Lassa entry inh -26.5%[46.1 µM], Pf growth 96h inconclusive, CHX counter 19.2* and Pf growth 48h inconclusive.
Screening Cc1oc2c(c1C(=O)c1ccc(Cl)cc1)C(=O)C(=O)c1ccccc1-2 returned Marburg entry inh -22.1%, Shiga toxin inh -1.9, Lassa entry inh -26.9%, Pf growth 96h inconclusive, CHX counter 5.8 and Pf growth 48h inconclusive.
O=C(NC1CC(=O)N(c2ccccc2)C1)C(=O)c1c[nH]c2ccccc12 (configuration not stated) was read as Marburg entry inh 14.1%, Lassa entry inh 8.3%, Pf growth 96h 24.3% and Pf growth 48h -5.6%.
`O=C(Nc1ccc(C(=O)NCC2CCN(Cc3ccccc3F)CC2)cc1)C1=CSCCO1` gave Shiga toxin inh 28.6, Pf growth 96h inconclusive, CHX counter 14.4* and Pf growth 48h -12.4%.
Cc1ccc(NS(=O)(=O)c2ccc(-c3ccc(=O)[nH]n3)o2)cc1 was read as Marburg entry inh -2.4%[46.1 µM], Shiga toxin inh -10.1, Lassa entry inh 11.9%[46.1 µM], Pf growth 96h 156.9%, CHX counter -5.3 and Pf growth 48h 0.2%.
For O=C(c1cccn2c(=O)c3ccc(Cl)cc3nc12)N1CCN(Cc2ccc3c(c2)OCO3)CC1 the results were Marburg entry inh inconclusive, Shiga toxin inh -18.3, Lassa entry inh -10.0%, Pf growth 96h 7.38µM*, CHX counter -2.7 and Pf growth 48h 0.4%.
